Data published in PubChem BioAssay.
Results with a measured potency or affinity are listed apart. Calls of active or inactive are those of the source. Unless noted, no rule for the calls is given here.

Biological target: Calcium-dependent protein kinase 1 (Plasmodium falciparum (isolate 3D7)) (UniProt P62344)
Test: PfCDPK1 kinase inhibitors, biochemical, TCAMS library (AID 1159585; cut-off not given, nearly all actives have IC50 up to about 0.98 µM;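 also: inhibitors leave more ATP so luminescence rises with inhibition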)
Details: recombinant PfCDPK1, Kinase-Glo ATP depletion luminescence

Calcium-dependent protein kinase 1 (Plasmodium falciparum (isolate 3D7)), sequence (P62344 whole entry, looked up): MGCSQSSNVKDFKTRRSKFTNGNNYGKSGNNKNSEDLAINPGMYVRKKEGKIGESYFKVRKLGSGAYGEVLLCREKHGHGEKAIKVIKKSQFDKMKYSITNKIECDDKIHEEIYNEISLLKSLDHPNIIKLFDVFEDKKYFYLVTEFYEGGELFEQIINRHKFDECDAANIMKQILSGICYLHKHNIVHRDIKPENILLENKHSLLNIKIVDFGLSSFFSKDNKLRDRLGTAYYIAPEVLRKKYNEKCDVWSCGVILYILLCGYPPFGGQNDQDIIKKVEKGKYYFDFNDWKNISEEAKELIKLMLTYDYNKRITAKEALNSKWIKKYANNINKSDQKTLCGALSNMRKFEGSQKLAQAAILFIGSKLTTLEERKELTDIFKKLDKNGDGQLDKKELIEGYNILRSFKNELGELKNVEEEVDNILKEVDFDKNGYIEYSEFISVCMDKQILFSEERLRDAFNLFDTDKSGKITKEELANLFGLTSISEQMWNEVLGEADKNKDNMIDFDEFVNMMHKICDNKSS

outcome, inactive:
Cc1ccc2cc(NCCCCCCCCON3C(N)=NC(N)=NC34CCCCC4)ccc2n1
O=C(C1CCN(c2nnnn2-c2ccccc2)CC1)N1CCc2ccccc2C1
COc1cc2nc(N3CCN(C(=O)c4ccco4)CC3)nc(NCc3ccccc3)c2cc1OC
C[C@@H]1CN(c2cnn(C/C=C/c3ccc(NC(=O)c4ccc(Cl)cc4)cc3)c(=O)c2Cl)C[C@H](C)N1
O=C(N[C@@H](Cc1ccccc1)C(=O)NC1CCCCC1)c1ccc(O)c(-c2cccc(C(F)(F)F)c2)c1
CC(=O)Nc1ccc(NC(=O)c2cc(-c3cc(Cl)ccc3O)n[nH]2)cc1
CN1CCCN(c2ccnc3cc4c(cc23)N(C(=O)c2ccc(C(F)(F)F)cc2)CC4)CC1
N#Cc1ccc(-c2ccc(C(=O)NCCCCN3CCC(c4ccc5c(c4OCC(N)=O)CCCC5)CC3)cc2)cc1
NC(=O)c1cc2nc(Nc3ccc(F)cc3)nc(NC3CCC3)c2[nH]1
CC(C)COc1ccc(Cl)cc1Nc1nc(-c2nc3ccccc3[nH]2)cs1
Cc1cc(OCC2CCCO2)c2cc(NC(=O)C(=O)Nc3ccc4nc(C)cc(OCC5CCCO5)c4c3)ccc2n1 (stereo not given)
CC(C)Sc1nc2c(c(=O)n1Cc1ccco1)C1(CCCC1)Cc1ccccc1-2
Nc1c(Cl)cc(C(O)CNCCCCCCCCCc2ccccn2)cc1Cl (stereo not given)
COc1cc(NC(=O)/C=C/c2cccc3ccoc23)ccc1OCCN(C(C)C)C(C)C
Cc1ccc(N(CCC(=N)N)Cc2ccccc2)cc1
c1ccc2[nH]c(CN(Cc3nc4ccccc4[nH]3)Cc3nc4ccccc4[nH]3)nc2c1
COc1cc2ccccc2cc1OCCCN1CCN(CC(c2ccc(F)cc2)N2CCN(C(C)C)CC2)CC1 (stereo not given)
COc1ccc(CCNCCCCCNCCCc2ccc(Cl)cc2)cc1OC
Clc1cc(Cl)cc(Nc2ccnc(Nc3cc(Cl)cc(Cl)c3)n2)c1
CC(C)(C)C(=O)Oc1ccc(CC2NCCc3cc(OC(=O)C(C)(C)C)c(OC(=O)C(C)(C)C)cc32)cc1OC(=O)C(C)(C)C (stereo not given)
CSc1ccc(NC(=O)Nc2cc(C)nc3ccccc23)cc1
Cc1cc(C2CCN(CCCCNC(=O)c3ccc(-c4ccc(C(F)(F)F)cc4)cc3)CC2)c(C)cc1OCC(N)=O
COc1ccc(NC(=O)CCNc2cc(C)nc(NCc3ccccc3C)n2)cc1
O=C(NCC1CCC(C(=O)O)CC1)c1ccc(/C=C/C(=O)N2CCc3ccccc3C2c2ccc3c(c2)OCO3)cc1 (stereo not given)
O=C(C=Cc1cn(-c2ccccc2)nc1-c1ccccc1)N1CCN(c2ccncc2)CC1
O=c1ccc2ncc(Cl)c3c2n1CC3CN1CCC(NCc2cc3c(cn2)OCCO3)CC1 (stereo not given)
CC(C)NCc1ccc(-c2ccc(CN3CCCC(c4ccccc4)C3)cc2)c(C(=O)NC2Cc3ccccc3C2)c1 (stereo not given)
O=C(Nc1ccc(-c2nc3ccccc3[nH]2)cc1)C1CCCN(C2CCC2)C1 (stereo not given)
CCOC(=O)C(Oc1ccc2ccccc2c1)C(=O)OCC
CC(C)CNC(=S)N1CCCN(c2nc3ccc(Cl)cc3s2)CC1
O=C(CCc1ccccc1)NC(c1ccc(Cl)cc1)c1ccc2cccnc2c1O (stereo not given)
O=C(Nc1cccc(-c2cccc(-c3nc4ccc(C(F)(F)F)cc4[nH]3)c2)c1)c1ccoc1
COc1cc2nccc(Nc3cc(C)cc(O)c3)c2cc1OC
O=C(NC1CCN(CCC[C@]2(c3ccc(Cl)c(Cl)c3)CCCN(C(=O)c3ccccc3)C2)CC1)c1ccc(Cl)cc1
COc1cc(C)cc(CN2CCC(Cc3ccccc3)CC2)c1O
Cc1ccc(-n2c(Cc3cccc4ccccc34)nnc2SCCC#N)c(C)c1
O=C(NC1CCN(c2ccnc3cc(Cl)ccc23)C1)c1ccc(C(F)(F)F)cc1 (stereo not given)
O=C(Nc1cccc(-c2cccc(-c3ccc(F)cc3)n2)c1)c1ccc([N+](=O)[O-])o1
Nc1ncc(-c2ccc(NC(=O)Nc3cc(C(F)(F)F)ccc3F)cc2)c(N)n1
Nc1ncnc2nc(-c3ccc(F)cc3)cc(-c3ccc(NC(=O)c4ccccc4)cc3)c12

Biological target: Plasmodium falciparum protein kinase 6 (PK6, PF3D7_1337100) (UniProt Q8IDW1)
Sequence (Q8IDW1 1-305): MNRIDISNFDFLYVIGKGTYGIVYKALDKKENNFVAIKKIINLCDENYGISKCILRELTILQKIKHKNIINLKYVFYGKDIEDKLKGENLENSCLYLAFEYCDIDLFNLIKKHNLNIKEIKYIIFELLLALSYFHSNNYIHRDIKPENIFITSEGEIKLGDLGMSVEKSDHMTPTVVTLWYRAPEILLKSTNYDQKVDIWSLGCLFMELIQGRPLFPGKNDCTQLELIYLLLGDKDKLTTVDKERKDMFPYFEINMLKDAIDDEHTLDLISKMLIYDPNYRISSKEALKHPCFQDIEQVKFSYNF
Test: PfPK6 kinase inhibitors, biochemical, TCAMS library (AID 1159586)
Details: recombinant PfPK6, Kinase-Glo ATP depletion luminescence

outcome, inactive:
Cc1ccc2cc(NCCCCCCCCON3C(N)=NC(N)=NC34CCCCC4)ccc2n1
O=C(C1CCN(c2nnnn2-c2ccccc2)CC1)N1CCc2ccccc2C1
COc1cc2nc(N3CCN(C(=O)c4ccco4)CC3)nc(NCc3ccccc3)c2cc1OC
C[C@@H]1CN(c2cnn(C/C=C/c3ccc(NC(=O)c4ccc(Cl)cc4)cc3)c(=O)c2Cl)C[C@H](C)N1
O=C(N[C@@H](Cc1ccccc1)C(=O)NC1CCCCC1)c1ccc(O)c(-c2cccc(C(F)(F)F)c2)c1
CC(=O)Nc1ccc(NC(=O)c2cc(-c3cc(Cl)ccc3O)n[nH]2)cc1
CN1CCCN(c2ccnc3cc4c(cc23)N(C(=O)c2ccc(C(F)(F)F)cc2)CC4)CC1
N#Cc1ccc(-c2ccc(C(=O)NCCCCN3CCC(c4ccc5c(c4OCC(N)=O)CCCC5)CC3)cc2)cc1
NC(=O)c1cc2nc(Nc3ccc(F)cc3)nc(NC3CCC3)c2[nH]1
CC(C)COc1ccc(Cl)cc1Nc1nc(-c2nc3ccccc3[nH]2)cs1
Cc1cc(OCC2CCCO2)c2cc(NC(=O)C(=O)Nc3ccc4nc(C)cc(OCC5CCCO5)c4c3)ccc2n1 (stereo not given)
CC(C)Sc1nc2c(c(=O)n1Cc1ccco1)C1(CCCC1)Cc1ccccc1-2
Nc1c(Cl)cc(C(O)CNCCCCCCCCCc2ccccn2)cc1Cl (stereo not given)
COc1cc(NC(=O)/C=C/c2cccc3ccoc23)ccc1OCCN(C(C)C)C(C)C
Cc1ccc(N(CCC(=N)N)Cc2ccccc2)cc1
c1ccc2[nH]c(CN(Cc3nc4ccccc4[nH]3)Cc3nc4ccccc4[nH]3)nc2c1
COc1cc2ccccc2cc1OCCCN1CCN(CC(c2ccc(F)cc2)N2CCN(C(C)C)CC2)CC1 (stereo not given)
COc1ccc(CCNCCCCCNCCCc2ccc(Cl)cc2)cc1OC
Clc1cc(Cl)cc(Nc2ccnc(Nc3cc(Cl)cc(Cl)c3)n2)c1
CC(C)(C)C(=O)Oc1ccc(CC2NCCc3cc(OC(=O)C(C)(C)C)c(OC(=O)C(C)(C)C)cc32)cc1OC(=O)C(C)(C)C (stereo not given)
CSc1ccc(NC(=O)Nc2cc(C)nc3ccccc23)cc1
Cc1cc(C2CCN(CCCCNC(=O)c3ccc(-c4ccc(C(F)(F)F)cc4)cc3)CC2)c(C)cc1OCC(N)=O
COc1ccc(NC(=O)CCNc2cc(C)nc(NCc3ccccc3C)n2)cc1
O=C(NCC1CCC(C(=O)O)CC1)c1ccc(/C=C/C(=O)N2CCc3ccccc3C2c2ccc3c(c2)OCO3)cc1 (stereo not given)
O=C(C=Cc1cn(-c2ccccc2)nc1-c1ccccc1)N1CCN(c2ccncc2)CC1
O=c1ccc2ncc(Cl)c3c2n1CC3CN1CCC(NCc2cc3c(cn2)OCCO3)CC1 (stereo not given)
CC(C)NCc1ccc(-c2ccc(CN3CCCC(c4ccccc4)C3)cc2)c(C(=O)NC2Cc3ccccc3C2)c1 (stereo not given)
O=C(Nc1ccc(-c2nc3ccccc3[nH]2)cc1)C1CCCN(C2CCC2)C1 (stereo not given)
CCOC(=O)C(Oc1ccc2ccccc2c1)C(=O)OCC
CC(C)CNC(=S)N1CCCN(c2nc3ccc(Cl)cc3s2)CC1
O=C(CCc1ccccc1)NC(c1ccc(Cl)cc1)c1ccc2cccnc2c1O (stereo not given)
O=C(Nc1cccc(-c2cccc(-c3nc4ccc(C(F)(F)F)cc4[nH]3)c2)c1)c1ccoc1
COc1cc2nccc(Nc3cc(C)cc(O)c3)c2cc1OC
O=C(NC1CCN(CCC[C@]2(c3ccc(Cl)c(Cl)c3)CCCN(C(=O)c3ccccc3)C2)CC1)c1ccc(Cl)cc1
COc1cc(C)cc(CN2CCC(Cc3ccccc3)CC2)c1O
Cc1ccc(-n2c(Cc3cccc4ccccc34)nnc2SCCC#N)c(C)c1
O=C(NC1CCN(c2ccnc3cc(Cl)ccc23)C1)c1ccc(C(F)(F)F)cc1 (stereo not given)
O=C(Nc1cccc(-c2cccc(-c3ccc(F)cc3)n2)c1)c1ccc([N+](=O)[O-])o1
Nc1ncc(-c2ccc(NC(=O)Nc3cc(C(F)(F)F)ccc3F)cc2)c(N)n1
Nc1ncnc2nc(-c3ccc(F)cc3)cc(-c3ccc(NC(=O)c4ccccc4)cc3)c12
